Source: PubChem BioAssay (NCI)
Compounds without any hit were thinned out: in the full panel of roughly 79,000, 15% have a hit. Rule as the data show it: active = growth inhibition above about 70%; inactive = the rest.

Key:
[1] = NCI Yeast Anticancer Drug Screen. Data for the rad50 strain (AID 155);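 also: 0% = growth of vehicle-only cultures of the same strain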; conditions: S. cerevisiae rad50 strain growth inhibition; at 50.0 µM; active compounds read high
Method in brief: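 Relative growth inhibition (compound vs vehicle) was measured in yeast with a defined repair-gene alteration.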

[2] = NCI Yeast Anticancer Drug Screen. Data for the mec2-1 strain (AID 157); conditions: S. cerevisiae mec2-1 strain, at 50.0 µM, active compounds read high
Method in brief: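 Growth inhibition is read against vehicle-treated controls after compound exposure of the mec2-1 yeast strain, which is defective in DNA damage repair or cell cycle control.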

[3] = NCI Yeast Anticancer Drug Screen. Data for the sgs1 mgt1 strain (AID 161);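 also: 0% = growth of cultures given vehicle only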; conditions: S. cerevisiae sgs1 mgt1 strain, at 50.0 µM, active compounds read high
Method in brief: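 This yeast growth screen uses a strain with defined DNA-repair lesions; compound-treated growth is compared with vehicle-treated growth.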

[4] = NCI Yeast Anticancer Drug Screen. Data for the cln2 rad14 strain (AID 165);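 also: 0% = growth equal to vehicle treated cultures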; conditions: S. cerevisiae cln2 rad14 strain, at 50.0 µM, active compounds read high
Method in brief: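 Growth inhibition, relative to vehicle-treated controls, is the read-out. The test organism is a yeast strain with defined genetic alterations, cln2 rad14.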

[5] = NCI Yeast Anticancer Drug Screen. Data for the bub3 strain (AID 167); conditions: S. cerevisiae bub3 mutant strain, at 50.0 µM, active compounds read high
Method in brief: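 Screening used yeast with an engineered genetic alteration affecting cell cycle control. Compound-exposed cultures were compared with vehicle cultures, and reduced growth was taken as inhibition.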

[6] = NCI Yeast Anticancer Drug Screen. Data for the mlh1 rad18 strain (AID 175); conditions: S. cerevisiae mlh1 rad18 strain growth inhibition; at 50.0 µM; active compounds read high
Method in brief: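 Cells of a genetically altered yeast strain, deficient in DNA damage repair, were treated with compound. Their growth was then compared with that of vehicle-treated cultures to give inhibition.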

Measured: growth inhibition

COc1ccc(-n2c(C)nc3ccccc3c2=O)cc1CN(CCCl)CCCl
inactive: [1] 4.45% | [2] -3.55% | [3] -8.15% | [4] -22.1% | [5] 2.6% | [6] 2.3%

COc1cc2cc(c1Cl)N(C)C(=O)CC(OC(=O)C(C)C)C1(C)OC1C(C)C1CC(O)(NC(=O)O1)C(OC)/C=C/C=C(C)C2 (stereo not given)
inactive: [1] -15.9% | [2] -9.9% | [3] -19.4% | [4] -22.8% | [5] -21.2% | [6] -3.7%

O=Cc1ccccc1.[C-]#[O+].[C-]#[O+].[C-]#[O+].[Cr]
inactive: [1] 7.35% | [2] -34.2% | [3] 1.8% | [4] -19.1% | [5] 11.1% | [6] 15.8%

CCCC1(C(C)C)C(=O)NC(=S)NC1=O
inactive: [1] 10.7% | [2] -7.2% | [3] -1.9% | [4] 6.55% | [5] -10.6% | [6] -24.1%

C1CCC(N([P-]P([P-]N(C2CCCCC2)C2CCCCC2)N(C2CCCCC2)C2CCCCC2)C2CCCCC2)CC1.[C-]#[O+].[C-]#[O+].[C-]#[O+].[C-]#[O+].[C-]#[O+].[C-]#[O+].[Fe].[Fe] (stereo not given)
inactive: [1] -20.7% | [2] -28.1% | [3] -23.2% | [4] -8.1% | [5] 2.2% | [6] -24.4%

NC(=O)C[CH2][Sn]([Cl])([Cl])[CH2]CC(N)=O
inactive: [1] -5.65% | [2] -5.5% | [3] 3.55% | [4] 5.3% | [5] 7.9% | [6] -7%

O=C1NC(=O)C(CCO)(c2ccccc2)C(=O)N1
inactive: [1] -21.6% | [2] -13% | [3] -4.4% | [4] -6.25% | [5] -11.7% | [6] -4.15%

CCC(C#N)N1CC1 (stereo not given)
inactive: [1] -7.05% | [2] 12.7% | [3] -6.4% | [4] 18.1% | [5] -4.35% | [6] 6%

C=CCNCC(O)c1ccccc1 (stereo not given)
inactive: [1] 13.5% | [2] -14.2% | [3] -11.8% | [4] 6.7% | [5] 6.5% | [6] 4.6%

CCc1cc(C)cc2[n+]1CC=C2C
inactive: [1] 6.45% | [2] 5.1% | [3] 6.85% | [4] 21.7% | [5] -0.7% | [6] 14.5%

O=P(Nc1ccc2ccccc2c1)(Nc1ccc2ccccc2c1)N(CCCl)CCCl
inactive: [1] -4.3% | [2] -3.5% | [3] 4.7% | [4] 4.2% | [5] -12.3% | [6] -12.8%

ClCCCCBr
inactive: [1] 17.6% | [2] -14.2% | [3] 20.4% | [4] 13.5% | [5] 2.4% | [6] 18.8%

Cc1ccc(S(=O)(=O)N/N=C(\CCN2CCCC2)CC(c2ccccc2)c2c(O)c3ccccc3oc2=O)cc1 (stereo not given)
inactive: [1] 14.6% | [2] 9.1% | [3] 20.8% | [4] 21.8% | [5] 9.95% | [6] 17.6%

COc1ccc(OP2OCC(C)O2)cc1 (stereo not given)
inactive: [1] -1.1% | [2] -46.8% | [3] -10.4% | [4] -30% | [5] -2.6% | [6] 2.5%

N#CC(C#N)=Cc1ccccc1[N+](=O)[O-]
inactive: [1] 41.9% | [2] 17.2% | [3] 8.3% | [4] 25.6% | [5] 39.8% | [6] 29.7%

Nc1cc([N+](=O)[O-])cc([N+](=O)[O-])c1
inactive: [1] -6.6% | [2] -9.3% | [3] 30.1% | [4] 4.9% | [5] 2.5% | [6] 41.3%

COc1cccc(/C=N/[N-]C(=O)c2ccncc2)c1[O-].[Mn+2].[OH3+]
inactive: [1] 9.15% | [2] 12.5% | [3] 7.35% | [4] 9.95% | [5] 4.7% | [6] 20.6%

CC1=CP(=O)(OC(C)C)CC(C)=C1Cl (stereo not given)
inactive: [1] 33.7% | [2] -6.9% | [3] -11.4% | [4] -9.55% | [5] -25.8% | [6] 20.8%

CCC(=O)OC1(c2ccccc2)CCN(CCC(O)c2ccccc2)CC1C (stereo not given)
inactive: [1] -14.9% | [2] -1.45% | [3] 1.45% | [4] -34.9% | [5] 1.1% | [6] 6.2%

CN(C)C(=O)Oc1cc(O)cc([N+](=O)[O-])c1
inactive: [1] -5.45% | [2] -11.1% | [3] -10.8% | [4] -6.35% | [5] 24.1% | [6] -28.1%
